Results as given in PubChem BioAssay AID652181 (The Scripps Research Institute Molecular Screening Center, 2013).

The compounds below were run on Hsp90 CT (assay: HSP90 domain binders, late-stage follow-up, orthogonal assay for selective HSP90 inhibitor project, biophysical, surface plasmon resonance (AID 652181)). Conditions: Surface plasmon resonance binding to HSP90 domains, at 200 µM, stronger effect = higher value.

SMILES | binding
Cc1cc(NO)nc(-c2ccc(Br)cc2)n1 | 0.77
COC(=O)c1ccccc1OCCCOc1ccc(C)cc1OC | 10.2
CC(=O)Nc1ccccc1OCC(=O)c1cc(C)n(Cc2cccs2)c1C | 10.6
CCOC(=O)C1=C(c2ccc(OC)cc2)C(=O)c2ccccc2C1=O | 11.2
Cc1c(-c2nc(-c3ccc(C(C)(C)C)cc3)no2)n(C)oc1=O | 4.46
Cc1c(-c2nc(-c3ccc(C(F)(F)F)cc3)no2)n(C)oc1=O | 7.47
CCOC(=O)c1csc(NC(=O)c2cc3ccccc3o2)n1 | 6.43
COc1ccccc1NC(=O)c1coc(=O)c(Br)c1 | 11.7
COc1cc(/C=N/Nc2ccc(Cl)c(C(=O)O)c2)ccc1OC(=O)c1ccc(F)cc1 | -4.19
CCc1ccc(OCc2ccc(C(=O)OC)o2)cc1 | 6.78
